ALR H2O2 inh – inhibitors of human ALR sulfhydryl oxidase, primary screen, biochemical, H2O2 detection, HRP-luminol luminescence, single point; purified ALR, DTT oxidation; inhibition, % (test concentration not listed); 290,000 tested, 3.8% active;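 active = mean replicate inhibition above about 79%, with every replicate also reaching it, limit read from the data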
PRMT1 inh – PRMT1 methyltransferase inhibitors, primary screen, biochemical, fluorescence polarization; Protein arginine N-methyltransferase 1 (Homo sapiens), Q99873; inhibition, % at 2.79 µM; recombinant PRMT1, activity-based probe fluorescence polarization; 370,000 tested, 1.3% active;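 active = inhibition above about 21% made by adding two undisclosed values, limit read from the data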
ABHD5-PLIN5 inh – ABHD5-PLIN5 interaction inhibitors, primary screen, cell lysate, split luciferase complementation, luminescence | Perilipin-5 (Homo sapiens) + 1-acylglycerol-3-phosphate O-acyltransferase ABHD5 (Homo … | Split G. princeps luciferase complementation, 4 h | inhibition, % at 4 µM | 360,000 tested, 0.78% active | AID 602281, 2012;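 active = inhibition above the mean inhibition across every tested compound plus 3 SD, cut at about 22% in these data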
Target sequence (Q00G26 whole entry, looked up): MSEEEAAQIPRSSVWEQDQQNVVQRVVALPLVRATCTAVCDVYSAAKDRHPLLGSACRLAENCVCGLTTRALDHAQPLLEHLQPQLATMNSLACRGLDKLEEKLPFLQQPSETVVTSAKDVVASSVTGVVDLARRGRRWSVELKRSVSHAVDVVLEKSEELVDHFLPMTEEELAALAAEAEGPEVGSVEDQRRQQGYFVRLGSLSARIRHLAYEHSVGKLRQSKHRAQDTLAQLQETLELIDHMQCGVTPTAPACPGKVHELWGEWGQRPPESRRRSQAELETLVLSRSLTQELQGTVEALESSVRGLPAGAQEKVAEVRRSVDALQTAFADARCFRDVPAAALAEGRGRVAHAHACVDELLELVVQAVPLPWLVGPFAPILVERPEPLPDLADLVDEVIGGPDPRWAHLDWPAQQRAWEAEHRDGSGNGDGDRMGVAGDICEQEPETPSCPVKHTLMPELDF
Target sequence (Q8WTS1 whole entry, looked up): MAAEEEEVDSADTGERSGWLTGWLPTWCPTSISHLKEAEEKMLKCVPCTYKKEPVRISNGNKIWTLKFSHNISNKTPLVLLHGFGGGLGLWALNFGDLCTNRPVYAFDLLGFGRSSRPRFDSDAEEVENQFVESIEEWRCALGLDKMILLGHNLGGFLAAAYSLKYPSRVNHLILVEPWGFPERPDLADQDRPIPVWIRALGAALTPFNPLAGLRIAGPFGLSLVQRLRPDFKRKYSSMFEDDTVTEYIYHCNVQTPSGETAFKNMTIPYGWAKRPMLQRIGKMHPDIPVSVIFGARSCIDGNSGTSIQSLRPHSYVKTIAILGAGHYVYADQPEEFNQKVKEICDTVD
Rtt109 HAT inh – inhibitors of C. albicans Rtt109/Vps75 HAT, primary screen, biochemical, ThioGlo CoA-SH fluorescence, plate reader. 330,000 tested, 0.16% active. Histone acetyltransferase RTT109 (Candida albicans (strain SC5314 / ATCC MYA-2876)), …. purified Rtt109/Vps75, 4 h. inhibition, % at 34.9 µM;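 active = inhibition of at least 50% in every replicate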
rCAG RNA binder – binders of r(CAG) RNA repeats, primary screen, biochemical, fluorescence. AID 651821, 2012. 370,000 tested, 1.3% active. r(CAG) RNA repeat, TO-PRO-1 dye displacement fluorescence. inhibition, % at 3 µM;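 active = inhibition above the plate cutoff, the mean of all test compounds on that plate plus 3 SD, cut at about 35% in these data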;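 note: higher means more dye released from RNA so lower well fluorescence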
LANA-H2A inh – blockers of LANA interaction with H2A/H2B – biochemical, FP readout, HTS, primary screen; Protein LANA1 (Human herpesvirus 8 type P (isolate GK18)), Q9QR71; inhibition, % (no concentration beside the values); AID 2629, 2010; cell-free LANA-H2A/H2B peptide, fluorescence polarization; 320,000 tested, 0.6% active; in the data active = inhibition mostly above about 10%, no sharp cut-off; inactive = mostly below about 6.7%
Large screens that a line does not name were inactive. A selection: hits, their analogues and other compounds. The true share with any hit is near 5.9%.

CCC(=O)Nc1ccc(N2CCCCC2)cc1	none (no result: ALR H2O2 inh)
CC(C)CC(CCOCCO)NC(=O)OCc1ccccc1[N+](=O)[O-] (stereo not given)	none (no result: ALR H2O2 inh, ABHD5-PLIN5 inh, Rtt109 HAT inh, rCAG RNA binder, LANA-H2A inh)
Cc1ccc(-c2nnc(SCC(=O)N3CCOCC3)nc2-c2ccc(C)cc2)cc1	ALR H2O2 inh 95.1
CCOC(=O)c1ccc2nc(C)c(CC)c(Cl)c2c1	none
Oc1cccc(Nc2nc(O)c(/C=C3\C=Nc4ccccc43)s2)c1	rCAG RNA binder 48
COc1cc(C(=O)NCC(c2cccnc2)N2CCN(c3ccccc3)CC2)cc(OC)c1OC (stereo not given)	ALR H2O2 inh 99
CCc1nnc(NS(=O)(=O)c2ccc(NC(=S)NC(=O)c3ccncc3)cc2)s1	none
COc1ccc(NC(=O)CSc2nnc(C3CC3)n2C)cc1	none
COCCNC(=O)C1(C)CCCN(C(=O)c2ccco2)C1 (stereo not given)	none (no result: ALR H2O2 inh, Rtt109 HAT inh, LANA-H2A inh)
c1ccc(N2N=C(c3cccs3)CC2c2ccco2)cc1 (stereo not given)	ALR H2O2 inh 97
COc1cccc(N/N=C/c2cccc(Br)c2O)c1	ALR H2O2 inh 99
Nc1nc(SCC(=O)c2cccc([N+](=O)[O-])c2)n[nH]1	ALR H2O2 inh 83
CCOc1ccc(C(=O)N/N=C/c2ccc(-c3ccc(S(=O)(=O)Nc4ncccn4)cc3)o2)cc1	rCAG RNA binder 57
O=C(CSc1nnc(-c2ccccc2)n1-c1ccccc1)NN=Cc1ccc(-c2ccccc2)cc1	none (no result: ALR H2O2 inh, ABHD5-PLIN5 inh, Rtt109 HAT inh, LANA-H2A inh)
COC(=O)C1=C(C)N(Cc2ccc(Cl)cc2)C(=S)NC1c1cccc(Br)c1 (stereo not given)	none (no result: ALR H2O2 inh, ABHD5-PLIN5 inh, Rtt109 HAT inh, LANA-H2A inh)
Cn1ccnc1C(O)c1ccccc1 (stereo not given)	none
CCOc1ccccc1OCC(=O)Nc1nc2ccccc2[nH]1	none
Nc1ccc(S(=O)(=O)Nc2nc(-c3ccccc3)cc(-c3ccccc3)n2)cc1	none
Cc1cc(SCc2ccc(Cl)cc2Cl)nc(=O)[nH]1	ALR H2O2 inh 98
CN(C)CCN1CCN(C2CN(Cc3cn(Cc4ccc(F)cc4)nn3)S(=O)(=O)C2)CC1 (stereo not given)	none (no result: ALR H2O2 inh, Rtt109 HAT inh, LANA-H2A inh)
O=c1ccn(C2CCCCC2)c(=O)[nH]1	none (no result: ALR H2O2 inh, Rtt109 HAT inh, LANA-H2A inh)
COc1ccc(C(=O)CSc2nnc(-c3ccco3)n2CC2CCCO2)cc1 (stereo not given)	none
COC(=O)C1=C(C)N(C)C(=NCc2cc(OC)c(OC)c(OC)c2)NC1c1cccc(F)c1 (stereo not given)	none (no result: ALR H2O2 inh, ABHD5-PLIN5 inh, Rtt109 HAT inh, LANA-H2A inh)
O=c1c(Cl)c(O)c2cccc3c4ccccc4n1c23	ALR H2O2 inh 99.0
COc1cc(OC)cc(-c2n[nH]c(=S)n2-c2ccc3c(c2)OCCO3)c1	none
O=C(O)C(c1ccccc1)N1C(=O)/C(=C/c2cccs2)SC1=S (stereo not given)	ALR H2O2 inh 98
CC(C)C[C@H](NC1(C(=O)NCCc2c[nH]c3ccccc23)CCN(C)CC1)C(=O)NCCCc1ccccc1	none (no result: ALR H2O2 inh, ABHD5-PLIN5 inh, Rtt109 HAT inh, rCAG RNA binder, LANA-H2A inh)
COC(=O)c1ccc(CSc2nnc(C)s2)cc1	none
C=CCn1c(SCC(=O)c2c(N)n(C)c(=O)n(C)c2=O)nc2sc(C)c(C)c2c1=O	LANA-H2A inh 111
CCc1cc(-c2nc(N)ncc2-c2ccc(Br)cc2)c(O)cc1OC	LANA-H2A inh 19
CC(C)(C)S(=O)N1C[C@@H]2CC(=O)C(CCO)=C2[C@H]1CCO (stereo not given in full)	none (no result: ALR H2O2 inh, ABHD5-PLIN5 inh, Rtt109 HAT inh, LANA-H2A inh)
CCCCc1c(C)nc2ccc(C(=O)OCC)cc2c1Cl	ALR H2O2 inh 96.8
CCCn1c(/C=C/c2ccco2)nc2ccccc21	ALR H2O2 inh 89.2
O=C(NCc1ccc(Cl)cc1)C1C2C=CC3(CN(Cc4ccccc4)C(=O)C13)O2 (stereo not given)	none (no result: ALR H2O2 inh, ABHD5-PLIN5 inh, Rtt109 HAT inh, LANA-H2A inh)
O=C(NNC(=S)NC(=O)c1ccccc1)c1cccc([N+](=O)[O-])c1	ALR H2O2 inh 98
COC(=O)C1=C(C)N(C)C(=NCC2CC2)NC1c1cccc(Cl)c1 (stereo not given)	none (no result: ALR H2O2 inh, ABHD5-PLIN5 inh, Rtt109 HAT inh, LANA-H2A inh)
Cc1onc(-c2ccccc2Cl)c1C(=O)N1CCN=C1SCc1cccnc1	ALR H2O2 inh 99
O=C(CSc1nc2ccccc2c(=O)n1-c1ccc(F)c(Cl)c1)Nc1cccc(S(=O)(=O)N2CCOCC2)c1	ALR H2O2 inh 98
COc1ccc(-c2noc(C3CCCN(C(=O)Nc4ccc5c(c4)OCO5)C3)n2)cc1 (stereo not given)	none (no result: ALR H2O2 inh, ABHD5-PLIN5 inh, Rtt109 HAT inh, LANA-H2A inh)
CCN(CC(=O)Nc1ccc(NC(C)=O)cc1)CC(=O)Nc1ccccc1C(=O)c1ccccc1	LANA-H2A inh 10
Cc1cnc(NC(=O)CSc2nnc(COc3ccccc3)o2)s1	PRMT1 inh 24.2 (no result: ALR H2O2 inh)
CCOC(=O)C1=C(C)NC2=C(C(=O)CCC2)C1c1ccc(N(C)C)cc1 (stereo not given)	none
O=C([C@H]1O[C@@H](n2ccc(=O)[nH]c2=O)[C@H](O)[C@@H]1O)N(CCC1=CCCCC1)CC1CC1	none (no result: ALR H2O2 inh, Rtt109 HAT inh, LANA-H2A inh)
C[C@@H]1CN([C@@H](C)CO)C(=O)CCCn2cc(nn2)CO[C@H]1CN(C)S(=O)(=O)c1cn(C)cn1	none (no result: ALR H2O2 inh, Rtt109 HAT inh, LANA-H2A inh)
NC(=O)c1ccc(CSc2nc3ccccc3s2)cc1	ALR H2O2 inh 92
Cc1ccc2nc(-c3ccc(Cl)cc3)c(Cc3cccc(F)c3)n2c1	none (no result: ALR H2O2 inh, ABHD5-PLIN5 inh, Rtt109 HAT inh, LANA-H2A inh)
Cc1ccccc1N(CC(=O)Nc1ccccc1C(=O)O)S(C)(=O)=O	none
CCOc1ccc(N2Nc3n[nH]c(N)c3N2)cc1	none (no result: ALR H2O2 inh)
CC(C)C(C(=O)Nc1cccnc1)N1C(=O)c2ccccc2C1=O (stereo not given)	Rtt109 HAT inh 53
CC(C)(/C=N/O)N(O)C=C1C=CC(=O)C=C1	ALR H2O2 inh 99
CC1(C(=O)N2CCN(c3ccccc3)CC2)CC1(Cl)Cl (stereo not given)	ALR H2O2 inh 96
S=C(NCCN1CCOCC1)N/N=C/c1cccs1	none (no result: Rtt109 HAT inh)
O=c1c2ccccc2nc2c3ccccc3c(NCc3ccco3)nn12	ALR H2O2 inh 91
CCOC(=O)c1sc2nc3c(SCC(=O)O)cc(C(=O)c4cc(F)ccc4O)cn3c(=O)c2c1C	LANA-H2A inh 22
C/C(=N/Nc1ccccc1C(=O)O)c1cccs1	ALR H2O2 inh 95
COc1ccc(C2(c3ccc(OC)cc3)NC(=O)N(CC(=O)NC3(C#N)CCCC3)C2=O)cc1	none (no result: ALR H2O2 inh)
CC(OC(=O)c1ccc(NC(=O)CC#N)cc1)C(=O)NCCC1=CCCCC1 (stereo not given)	ALR H2O2 inh 98
COc1ccc(C2=CCN(C)C(=O)N2c2ccc([N+](=O)[O-])cc2)cc1	none (no result: ALR H2O2 inh, ABHD5-PLIN5 inh, Rtt109 HAT inh, LANA-H2A inh)
OCCC1CN(C2CCN(c3ccccc3F)CC2)CCN1Cc1ccccc1 (stereo not given)	none (no result: ALR H2O2 inh)
CCN(CC)CCOC(=O)c1ccc(NC(=O)CCCN2C(=O)/C(=C/c3cccs3)SC2=S)cc1	none
CC(C)c1ccc(NC(=O)Nc2nc(C(N)C(C)C)cs2)cc1 (stereo not given)	none (no result: ALR H2O2 inh, Rtt109 HAT inh, LANA-H2A inh)
O=S(=O)(c1ccc2ccccc2c1)N1CCN=C1SCc1cccnc1	ALR H2O2 inh 99
COc1ccc(-c2n[nH]c(=S)n2-c2ccc3c(c2)OCCO3)cc1	ALR H2O2 inh 91

Assay outcomes (PubChem)
